Screening results deposited in PubChem BioAssay by several laboratories.
NR2F2 inh: NR2F2 (human) inhibition, primary screen. HEK293T NGFI-A luciferase reporter, luminescence. 370,000 tested, 0.7% active. inhibition, % at 8.6 µM;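 active = inhibition above a per-plate cutoff, mean inhibition of test wells between control levels plus 3 SD, cut at about 38% in these data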;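 note: cells cotransfected with COUP-TFII expression vector driving the NGFI-A reporter; 0% = median of COUP-TF2 test wells and 100% = reporter-only cells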
H9c2 protect: myocardial damage modulation in H9c2 cells. H9c2 cardiomyocytes, H2O2 injury protection, ATPLite, 2 h. protection from H2O2 cell death, % at 20 µM. 360,000 tested, 0.63% active. AID 588492;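 active = compounds giving at least 50% protection of heart cells from peroxide-induced death in the single-dose screen, raw or plate-pattern-corrected value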;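 note: 0% = DMSO wells with peroxide and 100% = DMSO wells without peroxide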
FXN GAA850 act: increases GAA850 frataxin promoter reporter activity. HEK293 lucGAA850 FXN promoter luciferase reporter, 24 h; percent of 10 µM SAHA response. activation, % at 6 µM. 360,000 tested, 0.56% active. AID 540364;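 active = activation above the average of all compounds screened plus 3 SD, cutoff fixed separately per campaign, cut at about 7.5% in these data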;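 note: 0% = DMSO wells and 100% = 10 µM SAHA wells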
SMARCA2 activ: increases SMARCA2 function in MMTV reporter cells; AID 652017; MG213 cells, MMTV-luciferase reporter, dexamethasone, overnight; activation, % at 9.1 µM; 370,000 tested, 1% active; in the data active = activation above about 7.8%;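 note: 0% = vehicle wells and 100% = reference activator wells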
Gli-Sufu block: blocks Gli-Sufu signaling in a luciferase reporter; Sufu-KO-LIGHT fibroblasts, Gli luciferase reporter luminescence; inhibition, % at 5 µM; 340,000 tested, 0.74% active; AID 588413;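 active = inhibition above about 55%, limit read from the data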;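 note: 0% = DMSO-treated cells and 100% = wells with medium but no cells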
GalR3 antag: antagonists of human GalR3 | O60755 | HEK293 GalR3-CNG cAMP membrane potential fluorescence; galR3 body fused to GalR1 C-terminus | inhibition, % at 3 µM | 360,000 tested, 0.44% active | AID 651719;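 active = inhibition above the screen-wide average plus 3 SD, cut at about 13% in these data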;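 note: forskolin and galanin both at EC90 stimulate the cells; cAMP rise reported by CNG channel membrane potential dye signal; 0% = forskolin plus galanin with DMSO and 100% = forskolin alone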
Target sequence (O60755 1-299 limits assumed): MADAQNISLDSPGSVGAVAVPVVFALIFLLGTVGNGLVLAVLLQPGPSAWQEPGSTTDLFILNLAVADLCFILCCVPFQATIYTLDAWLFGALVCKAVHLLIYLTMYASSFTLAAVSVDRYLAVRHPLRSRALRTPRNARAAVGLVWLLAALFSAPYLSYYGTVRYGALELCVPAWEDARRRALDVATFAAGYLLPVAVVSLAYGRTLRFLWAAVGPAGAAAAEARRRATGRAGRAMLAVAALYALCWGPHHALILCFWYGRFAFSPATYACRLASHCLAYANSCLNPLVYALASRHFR
GalR3 conf: confirmation of human galanin receptor 3 antagonists | AID 652245 | shares compounds with GalR3 antag | HEK293 GalR3 CNG cAMP biosensor, membrane potential fluorescence; galR3 fused to GalR1 carboxy tail; challenged with forskolin and galanin at EC90 | inhibition, % at 3 µM | 1,600 tested, 59% active;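 active = inhibition above the primary screen's cutoff, the mean inhibition of all screened compounds plus 3 SD, cut at about 13% in these data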;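 note: 0% = forskolin plus galanin and 100% = forskolin alone with DMSO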
CNG parental: acts as nonspecific agonist in parental HEK-CNG cells; activation, % at 3 µM; HEK293-CNG parental cells, cAMP membrane potential fluorescence; normalised: DMSO wells 0%, forskolin wells 100%; shares compounds with GalR3 antag; AID 652268; 1,600 tested, 10% active; in the data active = activation above about 1.3%
Gal4-VP16 ctr: counter-screen for COUP-TFII antagonists: inhibitors of VP16 | 2,500 tested, 25% active | inhibition, % at 8.5 µM | shares compounds with NR2F2 inh | HEK293 Gal4-VP16 luciferase reporter, luminescence | AID 687007; in the data active = inhibition above about 13%
NR2F2 inh conf: COUP-TFII (NR2F2) inhibition, confirmation assay. shares compounds with NR2F2 inh. HEK293 NGFI-A luciferase reporter, luminescence. inhibition, % at 8.5 µM. 2,500 tested, 45% active. AID 687008;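 active = mean inhibition over three repeats above a set limit taken from the earlier primary screen, cut at about 38% in these data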;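 note: 100% = cells given the luciferase reporter alone without the COUP-TF2 vector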
* = called active by the depositor; / = no result shown. The list is not random: actives were taken first. Their share in the collection is about 3.4%.

SMILES	NR2F2 inh	H9c2 protect	FXN GAA850 act	SMARCA2 activ	Gli-Sufu block	GalR3 antag	GalR3 conf	CNG parental	Gal4-VP16 ctr	NR2F2 inh conf
c1ccc(CCNc2ccnc3cc4ccccc4cc23)cc1	65*	-36	-6	-7	83*	19*	-7	3.3*	15*	59*
Cc1ccccc1OCCCCn1cnc2ccccc21	39*	-14	0	-6	42	77*	19*	-1	-16	17
CCCCC(C(=O)NC1CCCC1)N(C(=O)c1snc(C(N)=O)c1N)c1ccc(F)cc1 (centres undefined)	-16	0	0	-4	3	-4	/	/	/	/
Cc1ccc(S(=O)(=O)N2CCN(C(=O)C3CCCO3)CC2)cc1C (centres undefined)	-10	-3	0	-1	3	-4	/	/	/	/
O=S(=O)(c1ccccc1)N1CCC(O)(CSc2ccc(Cl)cc2)CC1	54*	-31	-2	-5	2	93*	108*	-1	5	37
O=C(COC(=O)c1cc(Cl)ccc1O)NCC1CCCO1 (centres undefined)	-9	4	1	-1	1	-4	/	/	/	/
COc1ccc(CNCc2cc(OC)ccc2OC)cc1	-17	6	-1	-3	20	-5	/	/	/	/
O=C(Nc1ccc(OCC(F)(F)C(F)F)c(C(F)(F)F)c1)c1ccccc1O	69*	-21	-8	-10	26	19*	16*	-1	-29	26
Cn1nccc1C(=O)Nn1cnnc1	-5	9	2	-2	-7	/	6	0	/	/
COc1ccccc1NS(=O)(=O)c1ccc(C)c(C(=O)NC2CCN(Cc3ccccc3)CC2)c1	47*	-4	-2	-3	40	33*	81*	0	2	29
NC1=NC[C@H](Cc2ccc(O)cc2)N1CCc1cccc(F)c1	-10	4	3	1	-4	/	7	0	/	/
c1ccc(Cn2c(CNc3nc4ccccc4n3CCN3CCCCC3)nc3ccccc32)cc1	13	-22	-11	4	14	-9	/	/	/	/
CCN1CCN(S(=O)(=O)c2cc(OCC(=O)NC3CCCCC3)c(C)cc2Cl)CC1	46*	0	0	-5	6	25*	55*	0	9	37
NC(=O)COC(=O)c1cccc2c1-c1ccccc1C2=O	17	6	3	-3	5	-3	/	/	/	/
COc1ccc(OCC(=O)Nc2ccc(N3CCN(C(=O)c4ccco4)CC3)cc2)cc1	5	-1	4	5	17	-5	/	/	/	/
O=C(NCc1ccccc1)N1CCC(c2nc3ccc(Cl)cc3[nH]2)CC1	-117	/	/	2	/	/	/	/	/	/
Cc1nn(C)c(Cl)c1NC(=O)OCc1ccc(Cl)cc1Cl	53*	-18	-3	-7	34	96*	21*	0	4	32
CCOC(=O)c1c(C)nc2sc3c(=O)n(-c4ccc(OC)cc4)nnc3c2c1-c1ccc(OC)cc1	8	20	-1	-1	2	-3	/	/	/	/
O=C(c1ccc(CNS(=O)(=O)c2ccccc2)cc1)N1CCN(Cc2ccccc2)CC1	58*	1	-2	-8	7	21*	10	0	-4	16
COc1ccc(OC)c(CCNC(=O)C(C)n2nc(C)c3c(C)n(-c4ccc(C)cc4)nc3c2=O)c1 (centres undefined)	73*	-5	-7	-3	12	50*	91*	0	18*	73*
COc1ccc(C(O)c2nc3ccccc3n2C)cc1OC (centres undefined)	47*	-9	-2	-6	28	95*	33*	0	1	32
CCCc1cc(=O)n2nc(N3CCC(C(=O)N4CCN(c5ccc(OC)cc5)CC4)CC3)sc2n1	56*	-4	-4	-5	38	14*	104*	0	12	64*
O=C(Nc1ccc(-c2nc3ccccc3o2)cc1)c1ccc(N2C(=O)C3C4C=CC(C4)C3C2=O)cc1 (centres undefined)	41*	-14	-7	-4	-10	61*	110*	-1	-20	40*
C=CCN1[C@@H](C)COc2cc(N3CCSCC3)ccc2S1(=O)=O	-1	/	/	7	/	/	/	/	/	/
COc1cccc(NC(=O)CCN2C(=O)C3CC=CCC3C2=O)c1 (centres undefined)	-8	3	1	5	-37	0	/	/	/	/
SMILES	NR2F2 inh	H9c2 protect	FXN GAA850 act	SMARCA2 activ	Gli-Sufu block	GalR3 antag	GalR3 conf	CNG parental	Gal4-VP16 ctr	NR2F2 inh conf
Cc1sc2ncnc(NCCc3ccc(S(N)(=O)=O)cc3)c2c1C	66*	-27	-1	-2	-16	59*	109*	0	10	61*
CC1CCCN(S(=O)(=O)c2cc(C(=O)NCCc3ccc(S(N)(=O)=O)cc3)ccc2Cl)C1 (centres undefined)	64*	-6	-1	-6	11	75*	15*	-1	7	39*
COc1ccc(-c2csc(NC(=O)c3ccccc3NS(=O)(=O)c3ccc(F)c(F)c3)n2)cc1	61*	-14	-10	-11	75*	92*	106*	-1	3	61*
CCCCCCCn1c2c(c(=N)c3c1CCC3)CCCC2	79*	-30	-9	-10	90*	31*	44*	6.0*	17*	82*
CCCCCCn1c2c(c(=N)c3c1CCC3)CCC2	78*	-9	-8	-10	89*	35*	21*	0	13	70*
Cc1cc(C)nc(NC(=O)CN2C(=O)c3ccccc3S2(=O)=O)n1	14	0	-1	-3	-4	-3	/	/	/	/
Cc1cccc(CN2CCN(c3ccccn3)CC2)c1	1	-2	-2	-4	6	-4	/	/	/	/
Cc1ccc(Oc2ccc(C(=O)NCc3ccncc3)cc2)cc1	74*	-23	-5	-7	20	83*	97*	-1	-7	41*
COc1cccc(N2CCN(c3ncnc4c3cnn4-c3ccc(C)cc3C)CC2)c1	97*	-6	-13	-4	14	67*	97*	0	27*	91*
